cardiac RTF act = cardiac RTF calcium sensitization | IANBD-labeled TnC RTF fluorescence at EC20 calcium; 0% EC20 calcium, 100% full calcium | 340,000 compounds, 0.24% hits | activation, % at 7.2 µM;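 active = activation above the mean over all tested compounds plus 3 SD, cut at about 30% in these data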;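 note: rise in fluorescence read as greater calcium sensitivity of cardiac thin filaments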
Keap1-Nrf2 PPI = inhibitors of human Keap1-Nrf2 protein-protein interaction; 340,000 compounds, 0.15% hits; inhibition, % at 9.4 µM; Keap1 Kelch-Nrf2 peptide fluorescence polarization, 1536-well; in the data active = inhibition above about 12%;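 note: human Keap1 Kelch domain with fluorescein labeled Nrf2 9mer peptide probe; higher means more block of Keap1 binding to Nrf2 peptide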
Target sequence (Q14145 whole entry, looked up, the tested form may be a part): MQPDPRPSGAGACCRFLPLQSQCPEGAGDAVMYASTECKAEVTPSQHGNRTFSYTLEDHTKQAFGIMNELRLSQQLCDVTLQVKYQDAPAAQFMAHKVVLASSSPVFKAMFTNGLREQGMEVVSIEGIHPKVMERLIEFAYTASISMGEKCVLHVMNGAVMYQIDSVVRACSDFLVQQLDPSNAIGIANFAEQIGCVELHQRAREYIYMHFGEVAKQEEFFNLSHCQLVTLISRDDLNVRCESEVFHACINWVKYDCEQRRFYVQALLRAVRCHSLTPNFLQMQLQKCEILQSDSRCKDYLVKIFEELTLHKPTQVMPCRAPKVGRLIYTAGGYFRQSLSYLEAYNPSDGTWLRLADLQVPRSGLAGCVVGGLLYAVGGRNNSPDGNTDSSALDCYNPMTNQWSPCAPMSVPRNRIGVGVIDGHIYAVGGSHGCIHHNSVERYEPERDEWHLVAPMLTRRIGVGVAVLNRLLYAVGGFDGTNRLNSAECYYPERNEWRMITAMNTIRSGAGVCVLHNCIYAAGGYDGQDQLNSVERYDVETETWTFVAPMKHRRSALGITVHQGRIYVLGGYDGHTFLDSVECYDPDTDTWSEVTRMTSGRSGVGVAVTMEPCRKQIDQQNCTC
LANA DNA inh = blocks KSHV LANA C-terminal domain binding to DNA; AID 504423; MBP-C-LANA/FAM-LBS DNA binding, fluorescence polarization; inhibition, % at 9 µM; 340,000 compounds, 0.078% hits;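 active = highest replicate inhibition at or above 60% at 9 µM, even if other replicates fall short; inactive = all replicates below 60% inhibition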
Cardiac RTF inh = cardiac RTF calcium desensitization; 340,000 compounds, 0.12% hits; inhibition, % at 7.15 µM; IANBD-labeled cardiac RTF, Ca2+ fluorescence; AID 493244; P19429+P45379;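 active = inhibition above the mean inhibition of all tested compounds plus 3 SD, cut at about 17% in these data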;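 note: assay run at fixed EC70 calcium of 1.6 mM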
Each line names hits and unclear results; the compound was inactive in the other large screens. A selection: hits, their analogues and other compounds. The true share with any hit is near 0.5%.

CC[n+]1ccccc1/C=C1\Sc2ccc(C)cc2N1C	none
COc1ccc2nc3ccccc3nc2c1NC(=O)c1ccc(Cl)cc1Cl	cardiac RTF act 361
CN(C(=O)Cc1c(C(=O)O)n(C)c2ccccc12)c1ccc(F)cc1	none
CN1CC=C2C(C#N)=C(N)C(C#N)(C#N)[C@H](c3cccc(Cl)c3)C2C1 (stereo partly specified)	none
CN(CCO)C1=CC(=O)CC(C)(C)C1	none
COc1ccc(C(=O)NNC(=O)c2ccccc2[N+](=O)[O-])cc1[N+](=O)[O-]	none
Nc1nnnn1/N=C/c1cc(Cl)ccc1O	none
CCN1/C(=C/c2ccc3cc(C)ccc3[n+]2CC)Sc2ccccc21	cardiac RTF act 47
CCOC(=O)c1ccc(NC(=O)c2cc3c(s2)CCC3)cc1	none
CC(C)CC1C(C#N)=C(N)Oc2n[nH]c(-c3ccccc3)c21 (stereo unspecified)	none
COc1ccc(-c2cc(C(=O)N3CCN(C(=O)c4ccco4)CC3)[nH]n2)cc1	none
Cc1[nH]n(-c2ccccc2)c(=O)c1N=Nc1cccc(C(=O)O)c1	none
COc1cc2c(cc1[N+](=O)[O-])-c1ccccc1C2	cardiac RTF act 125
O=c1c(O)c(-c2cccs2)oc2ccc(Cl)cc12	cardiac RTF act 36
CN(C)Cc1c(-c2ccc(Cl)cc2)nc2ccc(Cl)cn12	none
COc1cccc(/C=N/Nc2nc3ccccc3[nH]2)c1O	none
CN1CC=C2C(C#N)=C(N)C(C#N)(C#N)C(CCc3ccccc3)C2C1 (stereo unspecified)	cardiac RTF act 35, Keap1-Nrf2 PPI 20
O=C(NCc1ccco1)C1CCCN1C(=O)Nc1ccc(Br)cc1 (stereo unspecified)	none
COCCCNc1c2c3c(cccc3[nH]c1=O)C(=O)c1ccccc1-2	cardiac RTF act active, Keap1-Nrf2 PPI 167, LANA DNA inh 184
CN(C)c1nc(N)ncc1-c1ccc(Oc2ccccc2)cc1	none
COCCCNc1oc(-c2cccs2)nc1S(=O)(=O)c1ccc(C)cc1	none
CCOC(=O)c1sc(NC(=O)c2cc(-c3ccccc3)nc3ccccc23)c(C#N)c1C	none
O=C(c1ccc(NS(=O)(=O)c2cccc(F)c2)cc1)N1CCCCC1	none
CCN(CC)c1ccc2cc(-c3nc4ccccc4[nH]3)c(=O)oc2c1	cardiac RTF act active
COc1ccc(-n2c(O)c(/C=N/NS(=O)(=O)c3cc(C)ccc3C)c3ccccc3c2=O)cc1OC	cardiac RTF act 114
CCN1/C(=C/C=C/c2oc3ccc(-c4ccccc4)cc3[n+]2CC)Oc2ccc(-c3ccccc3)cc21	cardiac RTF act 998
O=C(O)c1ccc(NC2=C(Cl)C(=O)c3ccccc3C2=O)cc1	Keap1-Nrf2 PPI 9.3
O=C1C=C(O)c2c(O)cc(O)c(O)c2C1=O	Keap1-Nrf2 PPI 19, LANA DNA inh 117, Cardiac RTF inh 31
Cc1cccc(/C=C2\Oc3cc(OS(C)(=O)=O)ccc3C2=O)c1	none
O=C(Cc1ccc(S(=O)(=O)N2CCOCC2)s1)OCc1ccc(Cl)cc1	none
CCOc1cc(C2C(C#N)=C(N)OC3=C2C(=O)CC(C)(C)C3)cc([N+](=O)[O-])c1O (stereo unspecified)	none
OC1Cc2ccccc2C1Nc1cccc(C(F)(F)F)c1 (stereo unspecified)	none
O=C(C1CCN(Cc2nc(-c3ccc(Cl)cc3)no2)CC1)N1CCOCC1	none
CCCOc1ccc(N)cc1N	cardiac RTF act 32
CC(C)CSC1=NSC2=NC(=O)/C(=C\c3coc4ccccc4c3=O)C(=N)N12	cardiac RTF act 662
CN(C)c1ccc(/C=C(\C#N)C(=O)c2ccccc2)cc1	cardiac RTF act 80
CCN(CC)c1ccc(C(=O)O)cc1	none
CCN(CC)c1ccc(/C=C(\C#N)C(=O)c2ccc(Br)cc2)cc1	cardiac RTF act 559
Cc1[nH][nH]c(=O)c1N=Nc1ccccc1Cl	none (no result: LANA DNA inh)
N=c1n(Cc2ccccc2)c2ccccc2n1CC(O)c1ccco1 (stereo unspecified)	cardiac RTF act 40
Cc1cccc(C(=O)NCCc2ccccc2)c1	none
N#C/C(=C\c1ccc(C#N)cc1)C(=O)c1ccccc1	none
Nc1ccc2ccc(O)cc2c1	none
Cc1cc(C)c(C)c(S(=O)(=O)N2CCN(C(=O)CNC(=O)c3ccco3)CC2)c1C	none
O=S(=O)(c1ccc(SCc2ccc(Cl)cc2)nc1)N1CCCC1	none
CCCCNC(=O)COC(=O)c1c2c(nc3ccccc13)/C(=C\c1cccs1)CC2	cardiac RTF act 37
N#C/C(=C\c1ccc(-c2ccc(C(=O)O)cc2)o1)c1nc2ccccc2[nH]1	cardiac RTF act 54
N#C/C(=C\c1ccccc1C(=O)O)c1nc2ccccc2[nH]1	none
COc1ccc(/C=C/C(=O)NCCN=C2NS(=O)(=O)c3ccccc32)cc1	none
Cn1c(NC(=O)COc2ccccc2)cc(=O)n(C)c1=O	none
CC(/C=C/c1ccc(N(C)C)cc1)=N/N=C1/NC(=O)CC(C(=O)Nc2ccc(Cl)cc2)S1 (stereo unspecified)	cardiac RTF act 32
CC[n+]1c(/C=C2\Sc3ccccc3N2C)ccc2cccc(C)c21	cardiac RTF act 46
COC(=O)c1ccc(CS(=O)(=O)c2ccc(F)cc2)o1	cardiac RTF act 32
CN1/C(=C/C=C(C#N)C#N)C(C)(C)c2ccccc21	LANA DNA inh 150
CCOC(=O)c1cc(C#N)c(SCC(=O)c2cc(C#N)c(SC)nc2C)[nH]c1=O	cardiac RTF act 58
COC(=O)C1=C(C)NC(=O)NC1c1ccc(N2CCC(c3ccccc3)=N2)cc1 (stereo unspecified)	none
CCOC(=O)N1CC=C2C(C#N)=C(N)C(C#N)(C#N)[C@H](c3ccsc3)[C@H]2C1	none
COc1ccc2c(CC(=O)Nc3ncc(C)s3)coc2c1	LANA DNA inh 78
COc1cccc(/C=N/c2nc3ccccc3[nH]2)c1O	cardiac RTF act 187
COc1ccc(CCNC(=O)c2ccc(OC)c(OC)c2)cc1OC	none
CCN1/C(=C/c2ccc3cc(C)ccc3[n+]2CC)Sc2cc(C)c(C)cc21	cardiac RTF act 36
Nc1c(C(=O)c2ccccc2)sc2nsc(SCCN3CCCC3)c12	none
COc1cc(OC)c(-c2c3cc(O)c(=O)cc-3oc3cc(O)c(O)cc23)cc1OC	cardiac RTF act 894
O=C(COC(=O)c1c2c(nc3ccccc13)/C(=C/c1ccco1)CC2)NC1CCCC1	Cardiac RTF inh 17
COc1ccc(-n2c(O)c(/C=N/NS(=O)(=O)c3ccc(C)cc3)c3ccccc3c2=O)cc1OC	cardiac RTF act 59
Cc1c2cc(O)c(=O)cc-2oc2cc(O)c(O)cc12	cardiac RTF act 109, Keap1-Nrf2 PPI 121, LANA DNA inh 164
CCOC(=O)C1C(C(=O)OC)=C(C(=O)OC)c2ccccc2N1S(=O)(=O)C(F)(F)F (stereo unspecified)	none
CCN(CC)c1ccc2cc(-c3nc4ccccc4n3C)c(=O)oc2c1	cardiac RTF act 102
COc1cc(/C=C(\CC(=O)O)c2nc3ccccc3s2)ccc1OCC(=O)Nc1ccccc1F	none
CCN(CC)c1ccc2cc(-c3nnc(-c4ccccc4)o3)c(=O)oc2c1	cardiac RTF act 705
O=C(OCCN1C(=O)c2cccc3c(N4CCOCC4)ccc(c23)C1=O)c1ccccc1Cl	cardiac RTF act 112, Keap1-Nrf2 PPI 55
COc1ccc(Cl)cc1NC(=O)CN(C)C(=O)c1cn2ccccc2n1	none
Cc1cc(O)c(C=O)c2c1C(=O)Oc1c(CO)c(O)c3c(c1O2)C(O)OC3=O (stereo unspecified)	Keap1-Nrf2 PPI 47, LANA DNA inh 118, Cardiac RTF inh 30
O=C(O)C1CCN(C(=O)c2ccccc2N2C(=O)[C@@H]3Cc4c([nH]c5ccccc45)C(c4cccc(Cl)c4)N3C2=O)CC1 (stereo partly specified)	none
CCOc1ccc(N(C)c2ccc(/C=C3/SC(=S)NC3=O)cc2)cc1	cardiac RTF act 45
C=CCN1C(=O)c2cccc3c(N4CCCCC4)ccc(c23)C1=O	cardiac RTF act 74
COc1cccc(NC(=O)CN(C)C(=O)CSc2nc(C)cc(C)n2)c1	none
O=C(NNC(=O)c1n[nH]c(=O)c2ccccc12)c1ccc(Br)cc1	none
